A selection: hits, their analogues and other compounds. The true share with any hit is near 3.8%.
Mdm2 MdmX PPI – disrupts the human Mdm2-MdmX interaction. O15151+Q00987. SaOS-2 split-luciferase Mdm2/MdmX complementation, luminescence. inhibition, % at 8 µM. actives 3% (n = 330,000). AID 485346;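 active = inhibition of at least 50% at 8 µM in the primary screen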
NTR1 agonist – activates human neurotensin receptor 1; P30989; NTR1-U2OS beta-arrestin-GFP spot imaging, agonist mode; activation, % at 20 µM; actives 0.17% (n = 330,000); AID 493036;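 active = activation at or above 40% of the spot to cytoplasm intensity ratio, with at least 20 cells analyzed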
Beta cell apopt – beta cell apoptosis inhibition; INS-1E cytokine-induced death, ATP luminescence, 48 h; percent of positive-control rescue, neutral wells zero; protection from apoptosis, % (no concentration beside the values); actives 0.8% (n = 300,000); AID 435005;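 active = Every replicate reaches about 75%, or at least half do and their mean reaches it too, limit read from the data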;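 also: higher means more ATP so stronger rescue from cytokine killing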
Jurkat NFkB inh – inhibitors of the PMA/ionomycin-induced NF-kB reporter in Jurkat cells. PMA/ionomycin-induced NF-kB luciferase reporter, luminescence. inhibition, % at 4 µM. actives 0.53% (n = 330,000); in the data active = inhibition above about 50%
Bfl-1 A1 inh – inhibitors of the anti-apoptotic protein A1, read as caspase activation | MEF A1-2A-BIM cells, Caspase-Glo 3/7 luminescence, 3 h; percent of clofoctol response, vehicle zero | AID 2462 | actives 0.066% (n = 330,000) | caspase activation, % (test concentration not listed);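 active = over half of replicate activation scores above 10%, or exactly half above 10 with the replicate mean above 10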
697 NFkB inh – lowers PMA/ionomycin-induced NF-kB signal in 697 B cells; 697 B-cell NF-kB luciferase reporter, 16 h; inhibition, % at 4 µM; actives 0.33% (n = 330,000); in the data active = inhibition above about 35%
697 NFkB conf – lowers PMA/ionomycin-induced NF-kB signal in 697 B cells; 697 B-cell NF-kB luciferase, 16 h; inhibition, % at 4 µM; actives 35% (n = 2,000); shares compounds with 697 NFkB inh; in the data active = inhibition mostly above about 28%, no sharp cut-off; inactive = mostly below about 22%
Each line names hits and unclear results; the compound was inactive in the other large screens (follow-up assays come after a bar, where shown).

COc1ccc(CNC(=O)CSc2nnc3c(n2)[nH]c2ccc(OC)cc23)cc1	none
CN1CCN(C(=O)CNC(=O)C23CC4CC(CC(C4)C2)C3)CC1	none
CN(C)C(CNC(=O)c1cc2ccccc2oc1=O)c1ccccc1 (stereo not given)	none
Cc1ccccc1CN(C)CCS(=O)(=O)c1cc(Cl)ccc1Cl	697 NFkB inh 36 | 697 NFkB conf inactive
CCN1C(=O)c2cccc3c(NC(=O)c4cccc(N5C(=O)CCC5=O)c4)ccc1c23	697 NFkB inh 36 | 697 NFkB conf 40
CC(C)C[C@H](NC(=O)c1nc[nH]c1C(=O)NCC(=O)OC(C)(C)C)C(=O)OC(C)(C)C	none
CC(C)CSc1nnc2c(n1)[nH]c1ccccc12	none | 697 NFkB conf inactive
CCC(C)NC(=O)c1c(N)n(/N=C/c2ccccn2)c2nc3ccccc3nc12 (stereo not given)	697 NFkB inh 52 (no result: Bfl-1 A1 inh) | 697 NFkB conf 44
Cc1ccc(-c2nc(N)n(C(=O)c3ccco3)n2)cc1	697 NFkB inh 36 | 697 NFkB conf inactive
CN1C2CCC1CC(NS(=O)(=O)c1cc(Cl)c(Cl)cc1Cl)C2 (stereo not given)	none
COC(=O)c1ccc(C(=O)OC)c(NC(=O)COC(=O)CCOc2ccc(C)cc2)c1	none
CCN(CC(=O)Nc1c(F)cccc1F)C(=O)c1ccc2c(c1)S(=O)(=O)N=C1CCCCCN12	none
O=C(NCC(c1ccco1)N1CCc2ccccc2C1)c1ccc(Br)cc1 (stereo not given)	none
NNC(=O)c1cccc(COc2ccc3c(c2)CCC3)c1	697 NFkB inh 56 (no result: Beta cell apopt) | 697 NFkB conf inactive
Cc1ccc(C)c(Nc2nc(-c3ccncc3)nc3ccccc23)c1	none
CC(=O)c1cn(CCOc2cc(C)ccc2C)c2ccccc12	Beta cell apopt 89, 697 NFkB inh 65 | 697 NFkB conf 83
Cc1ccc(/C=C2\SC(=S)N(CCC(=O)NNC(=O)c3cccc(O)c3)C2=O)cc1	697 NFkB inh 40 | 697 NFkB conf inactive
CC(O)[C@H]1CN=C(N)N1CCc1cc(C(F)(F)F)cc(C(F)(F)F)c1 (stereo not given in full)	none
N#CCCN(C(=O)c1ccc2c(=O)n3c(nc2c1)CCCCC3)c1ccccc1	none
O=C1CCC(c2ccc3c(c2)CCC3)=NN1	none
CCC1CN(C(=O)N2CCC(C(=O)NCCc3ccccc3OC)CC2)c2ccccc2O1 (stereo not given)	none
Cc1ccnc(Nc2nc(-c3ccccc3)cs2)c1	none | 697 NFkB conf inactive
O=S(=O)(c1ccc(S(=O)(=O)N2CCCC2)cc1)N1CCCCCC1	none (no result: Beta cell apopt)
Cc1ccc(NC(=O)CN(C)C(=O)C(C)N2CCN(Cc3ccccc3C)CC2)cc1 (stereo not given)	none
CCC(=O)Nc1ccc(/C(C)=N\NC(=O)c2ccc(C)s2)cc1	none
Cc1ccc(-c2nnc(Nc3ccccc3)o2)cc1	none | 697 NFkB conf inactive
COc1ccc(-c2nn(-c3ccccc3)cc2C(=O)N(C)CC(=O)Nc2ccc(N3CCOCC3)cc2)cc1	none
Cc1ncc(CO)c(/C=N/NC(=O)c2ccc(O)cc2)c1O	none
O=C1CC(C(=O)Nc2cccc(F)c2)n2c(nc3ccccc32)N1 (stereo not given)	697 NFkB inh 35 | 697 NFkB conf inactive
N#Cc1ccc(OCC(=O)N2CCN(c3ccc(C(F)(F)F)cn3)CC2)cc1	none
CN(C)c1ccc(-c2sc(Nc3ccccc3)n[n+]2-c2ccc(F)cc2)cc1	none
CSc1ccc(-c2nc(CSCC(=O)NC3CC3)c(C)o2)cc1	697 NFkB inh 89.6 | 697 NFkB conf 48.9
CCOC(=O)c1ccc(NC(=S)Nc2ccc(C)cc2)cc1	none (no result: Beta cell apopt)
CCOC(=O)c1nn(-c2ccccc2)c(C#N)c1NC(=O)c1nn(CC)cc1Br	697 NFkB inh 37 | 697 NFkB conf 40
O=C(c1cccc(S(=O)(=O)Nc2ccc(Br)cc2)c1)N1CCCC1	none
C=CCC[C@@H](Cc1ccc(F)cc1)C(=O)OC[C@@H](Cc1c[nH]c2ccccc12)NC(=O)[C@@H](CC=C)CC(=O)NCCO	none (no result: Beta cell apopt, Bfl-1 A1 inh)
COc1cccc(C(=S)N2CCOCC2)c1OS(=O)(=O)c1ccc(Cl)cc1	none
Cc1cc(C)cc(NC(=O)Nc2ccc(NC(=O)c3ccccc3O)cc2)c1	697 NFkB inh 36 | 697 NFkB conf 37
Cc1ccc(Cl)cc1NC(=O)c1cc(NC(=O)CCCC(=O)O)ccc1N1CCCCC1	none
N#CC1=C(N)Oc2cc(Nc3ccccc3)ccc2C1c1ccncc1 (stereo not given)	697 NFkB inh 37 | 697 NFkB conf 41
O=C(OCCc1ccccc1)c1cc(O)c(O)c(O)c1	none | 697 NFkB conf inactive
O=[N+]([O-])c1ccc(Sc2ncccn2)c([N+](=O)[O-])c1	697 NFkB inh 40.0 | 697 NFkB conf inactive

High-throughput results from PubChem.
